# Screen size: about 69,000 compounds; about 8,600 (12%) showed an effect of 50% or more. The sample as a whole holds a higher share of strong results than the screen did.
# Test system: Plasmodium berghei
# Assay: Screen against P. berghei liver stage (PbLuc), transformed with Luciferase, at 10uM
# Type: functional, HepG2
# Conditions: tested at 10 uM
row,SMILES,INHIBITION
1,O=C(CCN1CCc2c(ncn2C2CC2)C1)NC1CCCC1,-45.6%
2,CCc1nc(CN2CCCN(C(=O)CC(C)OC)CC2)cs1 (centres undefined),43.3%
3,Cc1noc(C)c1CN1C[C@H]2CNC[C@H]2C1,-19.2%
4,COCCN1CCCC(CN(C)c2nc3c(s2)c(C)nn3C)C1 (centres undefined),3.96%
5,Cn1c(CN2CCCC2)nnc1C1CCCN(C(=O)C2CCOCC2)C1 (centres undefined),70.1%
6,CNS(=O)(=O)c1cccc(C(C)NCc2ccccc2OC)c1 (centres undefined),-9.93%
7,CC(C)CCN1Cc2c(C(=O)N3CCCC3)nn(C)c2C1,60%
8,COc1cccc(-c2nc3c([nH]2)CC(C)(C)CNC3=O)c1OC,30.7%
9,Cc1ccc(N(CCC#N)C(=O)CN2CCCC2c2cccs2)cc1 (centres undefined),-3.48%
10,O=C(NCC1CC1)c1n[nH]c2c1CNCC2,-8.51%
11,COCCn1ccnc1C1CCN(C(=O)CSc2nnc(C)o2)CC1,7.24%
12,CC(C)c1nccc(C2(c3ccccc3Cl)CCNCC2)n1,20.2%
13,CCS(=O)(=O)NC[C@]12COC[C@H]1CN(Cc1cccc(OC)c1)C2,39.2%
14,Cc1cnn(C2CCCN(C(=O)c3ccc(NC4CC4)nc3)C2)c1 (centres undefined),-22.9%
15,NCCO[C@H]1C[C@@H](O)C12CCN(C1Cc3ccccc3C1)CC2,43%
16,CS(=O)(=O)Cc1ccc(Cl)c(NCc2noc(C3CC3)n2)c1,57.8%
17,CC(C)c1nn(C)c(N(C)C)c1CNCc1ccccc1CO,-9.05%
18,Cn1ccc(NC(=O)NC2CCCN(c3ccccc3Cl)C2=O)n1 (centres undefined),74%
19,Cn1nc(C2CCCN2)c2c(C(=O)NCC(F)(F)F)cc(C3CC3)nc21 (centres undefined),28.4%
20,CN(C)CC1(O)CCN(C(=O)Cc2ccc3c(c2)CCCC3)C1 (centres undefined),20.6%
21,O=C(C1CC1)N1C[C@@H](F)[C@@H](OCc2nc3ccccc3[nH]2)C1,7.85%
22,Cc1cccc(CN2CC[C@H]3[C@H]2CCN3Cc2cnn(C)c2)n1,51.6%

row,SMILES,INHIBITION
1,CC(C)(C)n1ncc2c1NC(=O)CC2c1cccc(F)c1 (centres undefined),89.4%
2,Cc1cnn(CCCNCc2csc(COc3ccccc3)n2)c1,30.2%
3,CN1CC(c2cc(O)nc(NCc3ccc(Cl)cc3)n2)CC1=O (centres undefined),-17.7%
4,O=C(c1ccnn1COc1ccc(Cl)cc1)N1CCSCC1,33.4%
5,COCCN(C)Cc1ccc(OC)c(OC(F)F)c1,26.8%
6,OCCNc1cc(-c2nccnc2N2CCCC2)c2cc[nH]c2n1,37.7%
7,Cc1cccc(C(=O)N2CCCCC2c2nc(C)cs2)n1 (centres undefined),-21.9%
8,CN(C)Cc1cnc2n1CCN(C(=O)NCc1ccccc1)CC2,21.6%
9,O=C(N1CCOCC1)N1CCN(c2ccnc3ccsc23)CC1,5.76%
10,O=S(=O)(C1CC1)N1CCC2(COCc3cnc(-c4cccnc4)nc32)C1 (centres undefined),32.1%
11,c1ccc(CO[C@H]2CN(c3ncccn3)C[C@@]23CCCO3)cc1,-42.1%
12,COCc1ncn2c1CN(S(=O)(=O)c1cccc(OC)c1)CC2,62.4%
13,O=C(N[C@@H]1CN(Cc2ccoc2)[C@@H]2CCCO[C@@H]21)C1CC1,11.2%
14,Clc1ccc(C(CNCc2cccnc2)n2cccn2)cc1 (centres undefined),-4.56%
15,O=C(NC1COC2(CCN(CC3CCC3)CC2)C1)c1ccccn1 (centres undefined),-7.59%
16,Cc1cc(F)c2c(c1)CCCN2Cc1cc(=O)n(C)c(=O)n1C,-14.2%
17,CCN1CC(C(=O)N2CCN(CCn3cccc3)CC2)CCC1=O (centres undefined),6.69%
18,Cc1ncc(CN2CCCC2c2ccc(C(=O)NCc3ccoc3)s2)s1 (centres undefined),37.4%
19,O=C(CSc1nnc(N2CCNCC2)s1)Nc1ccccc1,59.2%
20,CS(=O)(=O)N[C@@H]1CN(Cc2ccccc2)C[C@H]1O,22.8%
21,CCc1ccc2ncn(Cc3ncc[nH]3)c(=O)c2c1,15.2%
22,CC(C)CN1CCN(C(=O)CCn2cccn2)CC1,2.4%

row,SMILES,INHIBITION
1,COc1ccccc1CN1C[C@@H]2CN(C(C)=O)CCO[C@@H]2C1,0.453%
2,Cc1ccc(CN2CCCC(c3nn(C)c4nccnc34)C2)s1 (centres undefined),37.6%
3,CCC(C)Nc1ccc(-c2nc(-c3cccc(OC)c3OC)no2)cn1 (centres undefined),33.9%
4,Cc1nn(C)c(N2CCOCC2)c1CNC(c1ccccc1)C1CC1 (centres undefined),14.6%
5,CCOc1cc2c(cc1CN1CCC3(CC1)CNC(=O)C3)CCC2,39.4%
6,CCc1n[nH]c(=O)c(C(=O)N2CCSCC2)c1CC,39.3%
7,Cn1ncc2c(N3CCCC(C)(O)C3)nc(-c3cccnc3)nc21 (centres undefined),23.5%
8,Cc1ccc(-c2nc(CNC3CCc4ncnn4C3)cs2)cc1 (centres undefined),47.55%
9,Cc1csc2c(C3CCCN(C(=O)CCn4ccnc4)C3)nc(C)n12 (centres undefined),57.3%
10,CC(CNC1CCN(Cc2ccncc2)CC1)c1ccc(F)cc1F (centres undefined),-0.275%
11,Cn1ncc(NC(=O)Cn2cc(-c3ccc(F)cn3)cn2)n1,77.9%
12,COc1cc(N2CCCn3cnc(COC(C)C)c3C2)ncn1,48.2%
13,CN1C(=O)CCCC12CCCN(C(=O)c1cccc(C(F)(F)F)c1)C2 (centres undefined),40.8%
14,COc1ccc(CNCc2cc(Br)c3c(c2)OCO3)cc1,74.7%
15,CCCn1nc(C)c(CNS(=O)(=O)NCc2ccccc2)c1C,-8.66%
16,O=C(NCc1ccnc(-n2cccn2)c1)C1CC(=O)N(CC2CC2)C1 (centres undefined),-25.9%
17,CC(C)N1CCC(CC(=O)N2CCN(Cc3nccn3C)CC2)CC1,58.5%
18,Clc1ccc(C2(CNC3=NCCN3)CC2)cc1,56.6%
19,COc1ccc(CNC(Cc2ccsc2)c2ncccc2C)cc1OC (centres undefined),55.05%
20,Cc1cc(C)nc(C2CCCN2C(=O)c2cnco2)n1 (centres undefined),12.8%
21,N[C@@H]1c2ccccc2C2(CCN(c3ccc(C(F)(F)F)cn3)CC2)[C@H]1O,78.3%
22,CCS(=O)(=O)CCNC1CCN(c2nc3ccc(Cl)cc3s2)CC1,85.2%

row,SMILES,INHIBITION
1,CC(C)(O)CCc1cccc(C(=O)NCCC2=CSC3=NCCCN23)c1,31.2%
2,CCCc1ccc(C(=O)N2Cc3c(Cn4ccnc4)nn(C)c3C2)cc1,78.8%
3,C=C(C)Cn1nc(C)c(CN2CCN(C3CCCCC3)C(=O)C2)c1C,13.85%
4,O=C(NCCNc1ncccn1)N1CCCC1,-0.113%
5,O=C(C1CCOCC1)N1C[C@H]2CCC[C@@]2(COc2cccnc2)C1,23.6%
6,CCSc1cc(C(=O)NCC(C)(C)N(C)C)ccn1,15.7%
7,C[C@@H]1CN(c2ccc(C#N)cn2)CC[C@@]1(O)C1CCOCC1,24.76%
8,Cc1cc(C)nc(NCCC(=O)Nc2ccc(Cn3cncn3)cc2)n1,55.1%
9,Cc1oncc1C(=O)N[C@@H]1CN(Cc2ccco2)C[C@@H]2CCCO[C@@H]21,0.453%
10,Cc1noc(C)c1-c1cncc(C2CCCN2Cc2ncccc2F)n1 (centres undefined),1.5%
11,CCCC(O)CN1CC(C)(C)CN(C(=O)CCc2ccccc2)CC1=O (centres undefined),20%
12,O=C(CCNC(=O)c1ccoc1)Nc1cc(F)cc(F)c1,54.5%
13,O=C(NCCC1COc2ccccc2O1)c1ccc(N2CC(O)C2)nc1 (centres undefined),59.5%
14,CN1C(Cn2cccn2)C[C@@H]2CN(Cc3cnn(C)c3)CC[C@@H]21 (some centres undefined),-10.3%
15,Cc1ccc(NCCNC(=O)C2Cc3cc(C)c(C)cc3O2)nn1 (centres undefined),55%
16,Cn1cc(C(=O)N2CCN(c3ncccn3)CC2)ccc1=O,28.8%
17,Cc1nnc2ccc(N3CCN(CCc4ccccn4)CC3)nn12,-57.4%
18,COC(=O)C(CNC(=O)Nc1nncs1)Cc1ccc(F)cc1 (centres undefined),37.6%
19,CC(=O)NCCNC(=O)c1cc(C)ccc1SC1CCCC1,49.9%
20,CCN1C(=O)C(C#N)=C(C)/C(=C/C2=Cc3ccccc3OC2)C1=O,51.7%
21,O=C1NC2(CCN(CC(=O)N3CCOCC3)CC2)Nc2ccc(Br)cc21,23.89%
22,CCn1ncc(S(=O)(=O)N[C@@H]2CC[C@@H](n3ccnc3)[C@@H]2O)c1C,4.65%

row,SMILES,INHIBITION
1,CN(C)CCn1c(=O)oc2ccc(NC(=O)CC(C)(C)C)cc21,-3.95%
2,CCc1c(C)nc(C)nc1N1CCC(NCCSc2nnnn2C)CC1,36.2%
3,CC1CN(C)c2ccccc2CN1CCn1cncn1 (centres undefined),38%
4,O=C(CN1C(=O)c2ccccc2CS1(=O)=O)c1ccc(Cl)cc1,55.4%
5,CCCN1C[C@@H]2CC[C@H]1CN(Cc1cccc(-n3cccn3)c1)C2,48.2%
6,CCCN(Cc1nc(-c2ccoc2)oc1C)CC1CCCO1 (centres undefined),-13.1%
7,CC(C)n1cnnc1CN(C)C(=O)c1ccccc1N1CCOCC1,7.92%
8,O=C(NCC1(O)CCC1)NC(c1cc(F)ccc1F)C1CC1 (centres undefined),31.2%
9,Cc1ccc(N[C@@H]2CN(Cc3cc(C)on3)C[C@@H]3CCCO[C@@H]32)nn1,-24.1%
10,FC(F)(F)c1ccc(-c2cnc(C3CCCN3)cn2)cc1 (centres undefined),34.675%
11,c1ccc(CN2CCc3ncnc(-c4ccsc4)c3CC2)nc1,19.9%
12,CCc1nc2n(n1)CC(NCCC(=O)Nc1cc(C)on1)CC2 (centres undefined),7.08%
13,Cc1ccc(S(=O)(=O)c2ncccc2CN2CCN(C)CC2)cc1,68.4%
14,COc1ccc(C)cc1CN(C)CC(=O)NC1(C)CCS(=O)(=O)C1 (centres undefined),29.7%
15,Cc1nn(-c2cc(Cl)cc(Cl)c2)c(C)c1CCC(=O)O,46.1%
16,CC(C)CN1C[C@@H]2C[C@H](C(=O)NCc3cccnc3)[C@H](C1)O2,58.5%
17,Fc1ccc(N2CCCN(Cc3ccc(-c4cc[nH]n4)o3)CC2)cc1,23.7%
18,Cc1cc2c(=O)n3c(nc2s1)CCN(C(=O)c1ccnn1C(C)C)CC3,11.1%
19,CN(Cc1csc(-c2ccccc2)n1)C(=O)CCNS(C)(=O)=O,-47.9%
20,CN(C)CCO[C@H]1CN(C(=O)c2ccc[nH]2)[C@@H]2COC[C@H]12,7.65%
21,c1cncc(COCC2CN(Cc3ccco3)Cc3nccn3C2)c1 (centres undefined),-6.39%

# Source: ChEMBL document CHEMBL4513216, “Probing the Open Global Health Chemical Diversity Library for Multistage-Active Starting Points for Next-Generation Antimalarials” (ACS Infect Dis, 2020)
